D3 antag = antagonists of human D3 dopamine receptor. P35462. D3R cells, DiscoveRx beta-arrestin luminescence, antagonist mode; stronger effect = lower value. max response, negative = inhibition, %. 360,000 tested, 2.5% active. AID 652054; in the data active means max response below about -50%; inconclusive means no clear call, values can overlap the other calls; further: on the % scale 0 is the no-effect control and ±100 the full control effect
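Cells plated overnight at 1500 cells/well, then exposed to library compounds with dopamine controls for 90 minutes at 37 degrees C. DiscoveRx reagent added for 30–60 minutes at room temperature; luminescence read, quantitative HTS format.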
DRD3 agonist = D3 dopamine receptor (human) agonism; P35462; D3R DiscoveRx beta-arrestin cells, luminescence, 90 min; max activation, %; 410,000 tested, 0.58% active; AID 652048; in the data active means max activation above about 30%; further: 0% is about no effect
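Cells at 1500/well, incubated overnight, then treated with pinned compounds (dopamine as control) for 90 min at 37 degrees C. DiscoveRx reagent added for 30 - 60 minutes at room temperature; luminescence read.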
D1 ag = agonists of human D1 dopamine receptor; activation, % at 2 µM; P21728; HEK293 T-REx D1 cells, calcium flux, agonist mode; 360,000 tested, 1% active; AID 504660; in the data active means activation above about 30%; further: 0% is about no effect
Target sequence (P21728 whole entry, looked up): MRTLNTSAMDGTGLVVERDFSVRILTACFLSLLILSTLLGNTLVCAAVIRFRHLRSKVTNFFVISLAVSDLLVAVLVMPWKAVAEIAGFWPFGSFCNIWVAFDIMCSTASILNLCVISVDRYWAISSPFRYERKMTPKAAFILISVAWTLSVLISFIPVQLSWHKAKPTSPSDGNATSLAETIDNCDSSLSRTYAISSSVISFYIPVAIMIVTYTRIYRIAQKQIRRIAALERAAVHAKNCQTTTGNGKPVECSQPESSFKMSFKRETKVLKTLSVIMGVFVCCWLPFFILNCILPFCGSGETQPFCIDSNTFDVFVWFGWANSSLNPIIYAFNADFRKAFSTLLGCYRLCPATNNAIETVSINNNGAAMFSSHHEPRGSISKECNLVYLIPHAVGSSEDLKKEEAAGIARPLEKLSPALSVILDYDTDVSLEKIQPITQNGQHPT
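Inducible HEK293 T-REx D1 cells, force-coupled to calcium signalling, were plated at 4000 cells/well with tetracycline and held overnight at 30 C. After no-wash calcium dye loading, compound-evoked calcium rise over 180 s flagged agonists.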
D1 PAM = human D1 dopamine receptor positive modulation; 360,000 tested, 0.036% active; HEK293 TREx D1 cells, calcium flux, dopamine EC20 potentiation; potentiation, % at 10 µM; P21728; AID 504651; in the data active means potentiation above about 30%; further: 0% is about no effect
D1 antag = human D1 dopamine receptor antagonism; AID 504652; activity change, negative = inhibition, % at 10 µM; HEK293 TREx D1 cells, calcium flux, dopamine EC80; stronger effect = lower value; P21728; 360,000 tested, 3.2% active; in the data active means activity change below about -30%; further: on the % scale 0 is the no-effect control and ±100 the full control effect
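After overnight tetracycline induction at 30 C, force-coupled D1 HEK293 cells took up a no-wash calcium dye at room temperature. Compounds were added and monitored 180 s, and the response to EC80 dopamine was then recorded.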
* marks the source's active call; other numbers are inactive results; u = inconclusive; x = not tested or not shown. A selection: hits, their analogues and other compounds. The true share with any hit is near 6.1%.

SMILES	D3 antag	DRD3 agonist	D1 ag	D1 PAM	D1 antag
CN(C)CCCNC(=S)Nc1ccc(Oc2ccccc2)cc1	-6	-8	12	-9	-22
Cc1cccc(CSc2nc(=O)c3c(n2C)NC(=O)CC3c2cccc(O)c2)c1 (stereo not given)	x	3	1	1	-8
O=C(NCC1CCCN1S(=O)(=O)c1cccs1)c1cccc(Cl)c1 (stereo not given)	-24	3	4	-4	-32*
Cc1nn2c(-c3cccnc3)ccnc2c1-c1ccccc1	2	2	4	-8	-44*
COc1cc(Nc2nc(SCc3ccccc3Cl)nc3ccccc23)cc(OC)c1	x	5	6	-1	4
Cc1ccc(S(=O)(=O)N(C)CCCC(=O)Nc2ccc(F)cc2)cc1	2	-2	3	-3	-13
CCCn1c(Oc2ccccc2)nc2c1c(=O)n(C)c(=O)n2C	-16	2	-1	-4	-39*
COc1ccc2c(c1)cc1c(=O)n(CC(=O)NC(C)C)nc(C)n12	x	-7	0	-2	-27
O=C(O)CCCCCNCc1ccncc1	11	5	1	-10	-41*
CSc1ccccc1C(=O)Nc1ccccc1C(=O)NC(C)C	0	1	0	-9	0
O=C(O)CP(=O)(O)O	-8	17	0	-2	-38*
OC(c1ccc(Cl)cc1)c1ncc(-c2ccc(Oc3ccccc3)cc2)[nH]1 (stereo not given)	-4	5	x	x	x
COc1cc(OC)cc(C(=O)N2CCC(N3CCN(c4ccccc4)CC3)CC2)c1	-63*	8	0	-3	11
OC(CNCCc1ccc(Cl)cc1)COc1ccc2ccccc2c1 (stereo not given)	14	-9	33*	-1	7
Cc1csc(NC(=O)c2cc3c(s2)-c2ccccc2OC3)n1	23	9	3	3	-9
Nc1nonc1-n1nnc(C(=O)N/N=C/c2cccc(Cl)c2)c1CSc1ccc(Cl)cc1	11	3	3	-1	-14
c1cnc(N2CCN(Cc3c[nH]c4ccccc34)CC2)nc1	-51*	-7	3	2	-8
C=C[C@@H]1c2cc(C)ccc2N(S(=O)(=O)c2ccc(C)cc2)[C@H](c2ccc(OC(C)=O)cc2)C1(C#N)C#N	u	-27	40*	0	x
Cc1ccc(N=C2NC(=O)/C(=C/c3cn(C)c4ccccc34)S2)cc1C	u	-11	54*	-2	-99*
CC(=O)Oc1ccc(-c2ccc(C(=O)Nc3cccc(S(=O)(=O)N4CCOCC4)c3)cc2)cc1	2	-1	16	-12	-32*
CCc1ccc2c(c1)C(c1ccc([N+](=O)[O-])cc1)=NNC(c1ccc(F)cc1)=N2	-26	-2	1	-6	-40*
COc1ccc(CN2C(=O)C(C)Oc3ccccc32)cc1 (stereo not given)	12	0	13	6	-35*
Cc1ccc(C2=Nn3c(COc4ccc(Cl)cc4)nnc3SC2CC(=O)O)cc1 (stereo not given)	-3	32*	0	-4	-12
COc1ccccc1N1CCN(Cc2cccs2)CC1	-82*	-35	0	-8	3
C=CCN1c2ccccc2[C@]23C[C@@H](C(=O)OC)N(C(=O)C4CCC4)C2=NC(C(=O)OC)=C(C(=O)OC)[C@H]13	0	-19	6	-1	-20
SMILES	D3 antag	DRD3 agonist	D1 ag	D1 PAM	D1 antag
Cc1nn(-c2ccccc2)c2[nH]c(=O)c(CNCc3ccc4c(c3)OCO4)cc12	-65*	3	1	-1	8
Cc1ccc(NC(=S)NC(=O)c2ccc(F)cc2)cc1S(=O)(=O)Nc1cccc(Cl)c1	-60*	-19	14	-8	5
O=C(c1ccc(-c2ccccc2)cc1)N1CCN(C(=O)c2ccco2)CC1	3	3	3	-1	-37*
COC(=O)c1cc2ccsc2n1CC(=O)Nc1cc(C)cc(C)c1	-74*	-15	5	-5	2
CCn1ccnc1CN(C)C(=O)C1CCC(=O)N(Cc2cccc(C(F)(F)F)c2)C1 (stereo not given)	9	-1	2	2	-6
CC(=O)OCC(=O)[C@H]1CC[C@H]2[C@@H]3CCC4=CC(=O)CC[C@]4(C)[C@H]3CC[C@]12C	3	5	2	-3	-8
Cn1c(=O)c(NCCO)c2c3c(cccc31)C(=O)c1ccccc1-2	-1	3	442*	15	-42*
CCN(CCCNC(=O)c1cc2cc3ccc(OC)cc3nc2s1)c1ccccc1	x	3	-2	-5	-21
CCNC(=O)C1(C)CCN(C(=O)CCc2ccccc2)C1 (stereo not given)	16	0	x	x	x
Cc1cccc(N2CCN(CCCNc3ncnc4onc(-c5ccc(F)cc5)c34)CC2C)c1 (stereo not given)	x	-30	0	2	6
CCOc1ccc(OCCNCc2ccc(OC(C)C(=O)N(C)C)c(OCC)c2)cc1 (stereo not given)	5	1	56*	-2	10
C=CCC(Nc1ccccc1)c1ccc(OC)c(OC)c1 (stereo not given)	x	x	0	-3	-40*
CCOc1ccc(S(=O)(=O)N2CCC(C(=O)NCCc3ccc(S(N)(=O)=O)cc3)CC2)cc1	0	-4	0	3	-1
Cc1cc(C)c(OCCCNC2CCCC2)c(Br)c1	-53*	-18	24	-4	-1
CCc1ccccc1Nc1cc(C(=O)NCc2ccc(C)cc2)c2ccccc2n1	x	-8	3	3	-2
N#Cc1c(-c2ccccc2)cc(C2CC2)nc1SCC(=O)c1cccs1	9	2	32*	1	-2
COc1cccc(C2C(=O)N(C3CCCCC3)CC(=O)N2CCc2ccc(OC)c(OC)c2)c1 (stereo not given)	x	-1	0	0	-6
COC(=O)c1cnc(Oc2ccc(NC(=O)NC(=O)c3c(OC)cccc3OC)cc2)cc1C(F)(F)F	-30	-11	2	-11	-54*
COc1cccc(C(O)c2nc(-c3cccc(C(C)C)c3)cs2)c1 (stereo not given)	40	6	x	x	x
CCN1CCN(c2nc3ccccc3n3cnnc23)CC1	-70*	-22	1	0	-7
CC(=O)Cn1ncc(N2CCCCC2)c(Cl)c1=O	-2	0	2	11	3
C[C@@H](O[C@H]1OCCN(Cc2n[nH]c(=O)[nH]2)[C@H]1c1ccc(F)cc1)c1cc(C(F)(F)F)cc(C(F)(F)F)c1	x	14	x	x	x
CCOc1ccc(CN2CCN(Cc3cc4ccccc4[nH]3)CC2CCO)cc1 (stereo not given)	1	1	41*	6	-30*
COc1ccc(-n2cc(-c3ccc4c(c3)OCO4)n(CC(=O)Nc3cccc(C)c3)c2=O)cc1	x	-11	2	3	-10
COCCN(CC(=O)Nc1cccc(C)c1C)C(=O)/C=C/c1ccc2c(c1)OCCO2	11	1	x	x	x
COC(=O)C1=C[C@@H](C(=O)OC)C2C3=C(C(=O)C24CCCCC4)[C@H](C)n2c(=O)n(-c4ccccc4)c(=O)n2[C@@H]3C1 (stereo not given in full)	28	35*	x	x	x
